Compounds without any hit were thinned out: in the full panel of roughly 83,000, 20% have a hit.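 Interpretation: 100, growth as untreated; towards 0, rising growth inhibition; 0, no net growth; 0 to -100, cell death. Compounds scoring below 10 were considered active.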 A number with no mark means an inactive call. Active and inactive are the calls of the source.

Test systems include BT-549 breast; MDA-MB-435 melanoma; SW-620 colon; MCF7 breast; HCT-116 colon; HCC-2998 colon; KM12 colon.
Test in all cases: NCI-60 one-dose screen, 48 h (100 = growth as untreated, 0 = no growth, -100 = all killed)
Conditions in all cases: 10 µM unless noted

For the compound `Cc1ccc(CNc2c3ccccc3nc3cc(NC(=O)CCN4CCCC4)ccc23)cc1`, the growth in the assay with BT-549 breast was 35.3%; in the assay on MDA-MB-435 melanoma, 8.86% (active); in the assay with SW-620 colon it was -57.4% (active); in the assay on MCF7 breast, -22.4% (active); with HCT-116 colon it was -77.9% (active); in the assay on HCC-2998 colon, -15.8% (active). In addition, the growth in the assay with KM12 colon is -6.45% (active).

Turning to `C=CCN1C(=O)/C(=C/C(=O)OC)S/C1=N\NC(=O)c1cc2ccc1/C=C\c1ccc(cc1)/C=C\2`, the growth with BT-549 breast is 61.7%; in the assay on MDA-MB-435 melanoma, 100%; in the assay with SW-620 colon, 44.5%; in the assay on MCF7 breast, 51.5%; in the assay on HCT-116 colon it was 54%; in the assay on HCC-2998 colon, 108%. Moreover, the growth in the assay with KM12 colon was 81.6%.

Consider `CNC(=O)c1cccc(Cn2nc(C)c(NC(=O)c3ccc(COc4ccc(C(F)(F)F)cc4C)cc3)c2C)n1`, for which the growth with BT-549 breast is 22.1%; in the assay with MDA-MB-435 melanoma, 43.2%; in the assay on SW-620 colon it was 81.8%; in the assay on MCF7 breast, 21.7%; with HCT-116 colon it was 24.4%; in the assay with HCC-2998 colon, 61.7%. In the assay on KM12 colon, the growth is 65.4%.

Consider `COc1cccc(-c2cc(C(=O)Nc3ccc(/C=C/c4ccc(OC5CCN(C)CC5)cc4)cc3)ccc2OC)c1`, for which the growth was 23.1% with BT-549 breast; -77.4% (active) in the assay with MDA-MB-435 melanoma; -60.5% (active) in the assay with SW-620 colon; -34.9% (active) in the assay with MCF7 breast; -93.4% (active) in the assay on HCT-116 colon; 74.9% with HCC-2998 colon. In the assay with KM12 colon, the growth is -72.8% (active).

Regarding `COc1cccc(-c2nc3occn3c2-c2ccnc(NCCNS(=O)(=O)c3cccc4ccccc34)n2)c1`, the growth with BT-549 breast is 105%; in the assay on MDA-MB-435 melanoma, 102%; in the assay with SW-620 colon, 113%; in the assay with MCF7 breast, 95.5%; in the assay with HCT-116 colon, 99.9%; in the assay with HCC-2998 colon, 132%. For the same compound, the growth in the assay with KM12 colon was 93.8%.

For `NC(=O)CSSCC(N)=O`, the growth with MDA-MB-435 melanoma is 91.6%; in the assay with SW-620 colon it was 95.3%; with MCF7 breast it was 103%; in the assay with HCT-116 colon, 91.6%; in the assay with KM12 colon, 101%.

As for `O=S(=O)(NCCNc1nccc(-c2c(-c3cccc(F)c3)nc3sccn23)n1)c1ccc(Br)cc1`, the growth was 63.3% in the assay with BT-549 breast; 21.3% in the assay with MDA-MB-435 melanoma; 54.8% in the assay with SW-620 colon; 23.5% in the assay on MCF7 breast; 33.9% in the assay with HCT-116 colon; 79.5% with HCC-2998 colon. The growth in the assay with KM12 colon is 42.5%.

Regarding `N#C/C(=C\c1ccc([N+](=O)[O-])s1)c1nc2cc(Cl)ccc2s1`, the growth in the assay with BT-549 breast was -6.72% (active); in the assay with MDA-MB-435 melanoma, 29.6%; with SW-620 colon, 1.39% (active); in the assay with MCF7 breast, 4.17% (active); in the assay on HCT-116 colon, -36.4% (active); with HCC-2998 colon, 14.9%. Also, the growth in the assay with KM12 colon is 81.4%.

For the compound `CCCCCCOc1ccc(/C=N/Nc2cc(C)nc3ccc(Cl)cc23)cc1`, the growth with BT-549 breast is 109%; in the assay with MDA-MB-435 melanoma, -75.9% (active); with SW-620 colon, -83.3% (active); in the assay with MCF7 breast it was -66.6% (active); in the assay with HCT-116 colon it was -58.9% (active); in the assay on HCC-2998 colon, -81.9% (active). Moreover, the growth with KM12 colon is -68.2% (active).

Consider `O=C1Nc2ccccc2/C1=C\c1c(-c2ccccc2)nc2ccccn12`, for which the growth is -42% (active) in the assay with MDA-MB-435 melanoma; 21.2% in the assay with SW-620 colon; 19.6% in the assay on MCF7 breast; 20.6% with HCT-116 colon; 107% with HCC-2998 colon; 23.3% with KM12 colon.

Turning to `C=C1C(=O)O[C@H]2[C@H]1CC/C(COC(=O)NCCc1c[nH]c3ccc(OC)cc13)=C\CC[C@@]1(C)O[C@@H]21`, the growth in the assay on BT-549 breast was -22.1% (active); in the assay with MDA-MB-435 melanoma, 14.7%; in the assay with SW-620 colon, -56.2% (active); in the assay on MCF7 breast it was 26.9%; in the assay with HCC-2998 colon, 75.1%; in the assay on KM12 colon, 63.1%.

For the compound `COc1ccc(/C=C/c2nc(Nc3ccc(Cl)cc3)c3ccccc3n2)cc1`, the growth in the assay on BT-549 breast was 93.4%; with MDA-MB-435 melanoma, 55.3%; in the assay on SW-620 colon, 48.7%; in the assay on MCF7 breast, 44%; in the assay with HCT-116 colon, 36.1%; with HCC-2998 colon, 63.9%. In addition, the growth in the assay on KM12 colon was 48%.

As to `[O-][n+]1c(Cl)cc(Cl)c2ccccc21`, the growth with MDA-MB-435 melanoma is 101%; in the assay with SW-620 colon, 107%; in the assay on MCF7 breast it was 97.4%; in the assay on HCT-116 colon it was 103%; in the assay on HCC-2998 colon, 104%; in the assay with KM12 colon, 95.1%.

Take `Cn1c2ccccc2c2c3c(c4c5ccccc5n(C)c4c21)C(=O)OC3`: the growth in the assay on BT-549 breast is 97.2%; with MDA-MB-435 melanoma it was 103%; with SW-620 colon, 88%; with MCF7 breast it was 92.1%; in the assay on HCT-116 colon, 93.8%; in the assay on HCC-2998 colon, 99.7%. The growth with KM12 colon was 97.2%.

In the case of `OC(c1cccc(C(F)(F)F)c1)c1cnccc1NC1CCCCC1` (configuration not stated), the growth with BT-549 breast was 93.5%; in the assay on MDA-MB-435 melanoma, 86.6%; in the assay on SW-620 colon, 77.6%; in the assay on MCF7 breast it was 71.4%; in the assay with HCT-116 colon, 51.1%; with HCC-2998 colon it was -11.3% (active). The growth with KM12 colon is 80.8%.

Turning to `Cc1ccc(NC(=O)Cc2ccc(/C=C/C(=O)c3ncc[nH]3)cc2)cc1`, the growth is 48.9% in the assay on BT-549 breast; 28.7% in the assay with MDA-MB-435 melanoma; 11.7% with SW-620 colon; 14.5% in the assay on MCF7 breast; 8.97% (active) in the assay with HCT-116 colon; 98% in the assay on HCC-2998 colon. In the assay on KM12 colon, the growth is 11.3%.

For the origin of these results see PubChem BioAssay (NCI).
